In the library only some 11% were active in any assay of this set; here they are far more common.
USP17 block: inhibitors of human USP17 deubiquitinase | inhibition, % at 50 µM | hit rate 6.5% among 47,000 | AID 1645855 | A8MUK1 | purified USP17, Ub-rhodamine cleavage fluorescence, 3 h
Target sequence (A8MUK1 whole entry, looked up): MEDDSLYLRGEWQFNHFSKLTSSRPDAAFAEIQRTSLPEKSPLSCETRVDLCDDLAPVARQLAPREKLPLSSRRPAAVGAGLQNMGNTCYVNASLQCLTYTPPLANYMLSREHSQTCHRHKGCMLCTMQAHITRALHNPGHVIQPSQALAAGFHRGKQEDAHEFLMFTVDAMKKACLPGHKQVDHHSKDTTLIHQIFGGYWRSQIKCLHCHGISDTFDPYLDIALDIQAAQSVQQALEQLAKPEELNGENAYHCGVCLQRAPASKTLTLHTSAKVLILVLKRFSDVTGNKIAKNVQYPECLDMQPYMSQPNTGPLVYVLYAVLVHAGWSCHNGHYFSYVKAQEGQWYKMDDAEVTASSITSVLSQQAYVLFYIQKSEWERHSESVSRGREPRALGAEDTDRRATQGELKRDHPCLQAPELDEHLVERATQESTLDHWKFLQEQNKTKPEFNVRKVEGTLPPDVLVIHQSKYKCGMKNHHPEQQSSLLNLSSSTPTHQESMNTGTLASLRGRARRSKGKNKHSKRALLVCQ
USP30 block: human USP30 deubiquitinase inhibition. Q70CQ3. purified USP30, Ub-rhodamine cleavage fluorescence. inhibition, % at 25 µM. hit rate 5.3% among 47,000. AID 1645860
USP28 block: inhibitors of human USP28 deubiquitinase; inhibition, % at 25 µM; purified USP28, Ub-rhodamine cleavage fluorescence, 30 min; AID 1645857; Q96RU2; hit rate 3% among 47,000
Numbers stand for hits; – = inactive; · = no result shown. No stated cut-off is given here; in the data, active means inhibition above about 30%; inactive means the rest.

SMILES	USP17 block	USP30 block	USP28 block
O=C(CC(c1ccccc1)c1ccccc1)NCc1ccccc1F	–	–	–
COCCN1C(=O)c2ccccc2C(C(=O)N2CCC(C)CC2)C1c1cccs1 (configuration not stated)	–	–	–
Cc1ccc(-n2nnc(C(=O)Nc3ccccc3)c2C)cc1	49	–	–
COc1cccc(O[C@@H]2C[C@@H](NC(C)=O)[C@H](N3CCCC3)[C@H]2O)c1	–	–	–
O=C(Nc1nccc(-c2cccs2)n1)c1ccco1	–	–	–
COc1ccccc1-n1nnc(C(=O)Nc2ccc(Oc3ccccc3)cc2)c1C	–	–	52
O=C(C1CCN(c2nc3ccccc3[nH]2)CC1)N1CCC(N2CCCCC2)CC1	–	–	–
O=C(Nc1cccc2ccccc12)C1CCN(c2ccc(-c3ccc(F)cc3)nn2)CC1	44.1	·	·
Cc1ccc(NC2=C(CC(=O)O)C(c3ccccc3F)N(c3ccc(C)cc3)C2=O)cc1 (configuration not stated)	–	–	–
C[C@@H]1C(=O)O[C@H]2CC34[C@H]5C[C@@H](C(C)(C)C)C36[C@@H](OC(=O)[C@@H]6O)OC4(C(=O)O5)[C@]21O (some centres not stated)	–	40.7	–
O=S(=O)(c1cccc(F)c1)N1CCc2nc3ccccc3n2CC1	90.7	–	–
O=C(c1noc2ccc(S(=O)(=O)NCc3ccccc3)cc12)N1CCCC1	–	–	–
O=C(CSc1nc2ccccc2n1S(=O)(=O)c1ccc(Br)cc1)NCCc1ccccc1	–	–	–
Cc1nn(C)c2c1[C@@H](c1ccc3c(c1)OCCO3)[C@H](NC(=O)c1ccc(Cl)cc1)C(=O)N2	–	–	–
COC(=O)c1cc(NC/C=C/c2ccccc2)ccc1N1CCOCC1	–	–	–
COCCNc1cc(C)nc2c(-c3ccc(F)cc3)cnn12	–	–	–
O=C(OCC(=O)N1CCc2ccccc21)c1ccc(O)cc1	–	–	–
CCOC(=O)CCCn1c(-c2ccccc2)cn2c3c(=O)n(C)c(=O)n(C)c3nc12	–	–	–
COc1ccc(-c2nnc3ccc(SCC(=O)N4CCCc5ccccc54)nn23)cc1OC	–	–	–
COc1cccc2[nH]c(C(=O)Nc3ccc4c(c3)OCCO4)cc12	–	–	–
COc1ccc(-n2c(=O)c3ccccc3n(CC(=O)NCCc3ccc(OC)c(OC)c3)c2=O)c(OC)c1	–	–	–
Cc1ccccc1C(=O)Nc1ccc2cn(C)nc2c1	–	–	–
COc1cc2c(cc1OC)C(COc1ccc(F)cc1)N(C(=O)c1cccc3ccccc13)CC2 (configuration not stated)	–	–	–
COc1cccc(C(=O)Cn2nc3n(CCC(C)C)c(=O)c4sccc4n3c2=O)c1	–	–	–
COc1ccc(Cl)cc1NC(=O)c1cn2c(n1)CCCC2	–	–	–
SMILES	USP17 block	USP30 block	USP28 block
O=C(Nc1ccccc1F)c1cncc(NS(=O)(=O)c2ccccc2)c1	–	–	–
COc1cc(NC(=O)c2cccnc2)ccc1NC(=O)c1cc2ccccc2o1	39	–	–
O=C(CNc1nc(CN2CCCCC2)nc2sc3c(c12)CCC3)Nc1ccccc1Br	–	–	–
Cc1cccc(N2CCN(C(=O)CCc3nnc(C(=O)Nc4ccccc4)s3)CC2C)c1 (configuration not stated)	–	–	–
Nc1c(C(=O)NCc2ccccc2)nsc1C(=O)NCc1ccccn1	–	–	–
CC(C)Cc1nc2sc3c(SCC(=O)N4CCC(C)CC4)ncnc3c2c2c1COC(C)(C)C2	–	–	–
CCc1ccc(S(=O)(=O)c2cn(CC(=O)Nc3ccccc3)c3ccccc3c2=O)cc1	–	–	–
CC(C)(C)c1ccc(N(CC(N)=O)S(C)(=O)=O)cc1	–	33.8	–
COc1ccccc1-c1noc(CCCC(=O)Nc2ccccc2)n1	–	–	–
O=C(c1[nH]nc2c1CCc1ccccc1-2)N1CCC(Cc2ccccc2)CC1	–	–	–
O=C1N(CCc2ccccc2)CC=CCC12CN(Cc1cn[nH]c1-c1ccccc1)CCO2 (configuration not stated)	–	–	–
CCN(c1ccccc1)S(=O)(=O)c1nnc(NC(=O)COc2ccc(Cl)cc2)s1	–	–	–
Cc1c(C(=O)Nc2ccccc2F)nnn1-c1cccc(F)c1	–	–	–
O=C(Nc1ccccc1F)N1CCN(c2cc(-c3ccncc3)[nH]n2)CC1	–	–	–
Cc1ccc(C(C(=O)NCc2ccc3c(c2)OCO3)N(C(=O)c2ccc3c(c2)OCCO3)C2CCCC2)cc1 (configuration not stated)	49.2	–	–
Fc1ccc(OCc2nc(-c3cccc(-c4ccn[nH]4)c3)no2)cc1	80	39	52
O=C(NCCc1c[nH]c2ccccc12)C(=O)Nc1ccccc1C(=O)N1CCCC1	–	–	–
O=C(c1cnn2cccnc12)N1CCC(c2ccn3nccc3n2)CC1	–	33.4	–
CCN1CCC2(CN(C(=O)N(C)C)CC23CCN(S(=O)(=O)c2ccccc2)CC3)C1=O (configuration not stated)	–	–	–
Cc1cnnn1-c1ccc(C(=O)Nc2ccc(Cl)cc2)cc1	45.2	57.6	49.8
Cc1ccc(S(=O)(=O)N2CCCN(C(=O)c3oc4ccccc4c3C)CC2)cc1	–	33.3	–
Cc1ccc(CSc2nc3c(c(N(C)C)n2)CCCC3)cc1	–	33.0	47.2
COCCN1[C@H]2CCN(C(=O)c3cccn3C)CC[C@@H]2Oc2ccccc2S1(=O)=O	–	–	–
CCOc1cc2[nH]c(=O)n(CC3CCC(C(=O)N4CCC5(CC4)OCCO5)CC3)c(=O)c2cc1OCC (configuration not stated)	–	–	–
O=C(O)c1ccc(CN(Cc2ccccc2)S(=O)(=O)c2ccc(Cl)cc2)cc1	–	–	–
SMILES	USP17 block	USP30 block	USP28 block
COc1ccccc1CNC(=O)Cn1c(=O)[nH]c2c(-c3ccccc3)c[nH]c2c1=O	44.3	–	–
Cc1cccc(CNC(=O)c2cnc3sc4c(n3c2=O)CCCC4)c1	–	37	–
CCc1cccc(C)c1NC(=O)Cn1c(C(C)NC(=O)c2ccc(C)cc2)nc2ccccc21 (configuration not stated)	61.0	53.8	40.3
CCOC(=O)c1ccc(OCC2c3cc(OC)c(OC)cc3CCN2C(=O)C(C)Oc2ccccc2)cc1 (configuration not stated)	32	–	–
CCc1nc2c(c(=O)c3ccccc3n2C)c(=O)n1-c1ccc(C)cc1	49	·	·
Oc1ccc(-c2nc3c4cnn(-c5cccc(Cl)c5)c4ncn3n2)cc1	–	·	·
Cc1nc(C2CCCN2C(=O)c2cc3c([nH]c2=O)CCCCC3)no1 (configuration not stated)	–	–	–
Cc1cc(C2CCCN2C(=O)c2cc3nc(C4CC4)cc(C(F)(F)F)n3n2)on1 (configuration not stated)	–	–	–
O=S(=O)(c1cccc2cccnc12)N1CCCC1c1ccc(F)cc1 (configuration not stated)	–	–	–
